The % Inhibition is the change of the read-out against control, counted positive when it falls.

The structures appear in SMILES notation. Read-outs that look alike come from different tables or passages of the source. The whole screen tested about 13,000 compounds, of which about 3,200 (25%) showed an effect of 50% or more. The list shows a part of the results.

The values that follow come from article PMC4552634, “A New Set of Chemical Starting Points with Plasmodium falciparum Transmission-Blocking Potential for Antimalarial Drug Discovery” (PLoS ONE, 2015).

The experiment concerns P. falciparum stage V gametocytes. Details: BacTiter-Glo ATP luminescence viability of purified stage V gametocytes in 384-well plates, per cent inhibition versus DMSO. To be noted: 48 h, 5 µM, inhibitor.

In the case of `CN1CCCC1CNS(=O)(=O)c1ccc(C(=O)NCC2CC2)cc1` (stereo not shown) [TCMDC-133683], the “% Inhibition” value is listed as 0.07982%.
The same measure, in the same setting: in the case of `CCc1cc2c(=O)c(-c3nc(C)cs3)c([C@H](N)Cc3ccc(O)cc3)oc2cc1O` [TCMDC-124111] it was 0.6377%; in that of `COc1ccc2nccc([C@@H](O)CN3CCC(NC(=O)/C=C/c4ccnc5ccccc45)CC3)c2c1` [TCMDC-141103], 15.04%; in that of `CCCC1(NC[C@@H](O)[C@H](Cc2ccccc2)NC(=O)c2cc(NCC)cc(N3CCCCS3(=O)=O)c2)CCC1` [TCMDC-135374], 23.04%.
Same read-out and setting: the same measure for `Cc1cc(NC(=O)c2ccco2)ccc1OC1CCN(Cc2ccc(C#N)cc2)CC1` [TCMDC-133956]: 24.43%.
On the same count and under the same terms, the same measure for `Cc1cc(OCCCN2CCC(NS(=O)(=O)c3ccc(C(F)(F)F)cc3)CC2)c2ccccc2n1` [TCMDC-136277]: -32.21%.
`COc1cc2c(cc1S(=O)(=O)c1ccc(COc3ccc(C(F)(F)F)cc3)cc1)CNCC2` [TCMDC-134479]: the “% Inhibition” value is -1.894%.
On to `CCCCNCCOc1ccc(-c2nc(-c3ccccc3)c(-c3ccccc3)[nH]2)cc1` [TCMDC-138053], for which the “% Inhibition” value was found to be 74.26%.
The same measure, in the same setting: in the case of `O=C(/C=C/c1ccc(Cl)c(Cl)c1)NCCCCCN1CCC(C(=O)Nc2cccc(Cl)c2)CC1` [TCMDC-136120] it was -13.38%; in that of `CCCCNCc1ccc(-c2nc(CN(CCCn3ccnc3)C(=O)Nc3ccc(CC)cc3)cs2)cc1` [TCMDC-141639], 61.14%.
Regarding `COc1ccc(-c2cccc(CNC3CCN(C)CC3)c2)cc1S(=O)(=O)NCc1ccccc1` [TCMDC-132375], the “% Inhibition” value came out at 75.59%.
Turning to `CCOc1ccc(/C=C/C(=O)Nc2cccc3c2CCN(C)C3)cc1` [TCMDC-139243], the “% Inhibition” value came out at 3.869%.
In the case of `O=C(c1cccc(-c2noc(C(F)(F)F)n2)c1)N1CCN(c2nsc3ccccc23)CC1` [TCMDC-132425], the “% Inhibition” value came out at -18.4%.
On the same count and under the same terms, in the case of `CCCn1c(Sc2ccc(C#N)c([N+](=O)[O-])c2)nnc1-c1ccc(OC)cc1` [TCMDC-135582] it was 31.08%.
Same read-out and setting: the same measure for `O=C(O)C(F)(F)F.OC1CCCN(Cc2cccc(-c3ccc(-c4nc5cc(F)ccc5[nH]4)cc3)c2)C1` (stereo not shown) [TCMDC-133820]: 3.122%; for `O=C(Nc1ccccc1)N(Cc1ccccc1-c1cccc(CNCc2ccc3c(c2)OCO3)c1)C1CCN(Cc2ccccc2)CC1` [TCMDC-140582]: 47.74%.
Same read-out and setting: in the case of `CC(C)Cn1c(Sc2ccc(C#N)c([N+](=O)[O-])c2)nnc1-c1cccc(Cl)c1` [TCMDC-135580] it was 40.84%.
In the case of `COc1ccc(-c2ccccc2)cc1NC(=S)NC1CCC(CN2CCC(c3c[nH]c4ccccc34)CC2)CC1` (stereo not shown) [TCMDC-140182], under “% Inhibition”, the “% Inhibition” value was found to be 85.27%.
The same measure, in the same setting: in the case of `COc1ccc(-c2ccccc2)cc1NC(=S)NC1CCC(CN2CCC(c3c[nH]c4ccccc34)CC2)CC1` (stereo not shown) [TCMDC-140200] it was 105.5%.
For `CC(O)c1cccc(-c2ccc(Nc3ccnc4cc(-c5nccs5)ccc34)cc2)c1` (stereo not shown) [TCMDC-138331], the “% Inhibition” value stood at -54.01%.
Still for that read-out and setting: the same measure for `O=C(Nc1ccsc1)Nc1cccc(-c2cccc(-c3nc4ccc(F)cc4[nH]3)c2)c1` [TCMDC-133216]: -18.7%; for `CN(C)CCOc1ccc(NC(=O)NC(C)(C)c2nc(-c3ccc(Cl)c(O)c3)c(-c3ccncc3)[nH]2)cc1` [TCMDC-140744]: -34.41%; for `O=C(NCCCCCN1CCC(c2c[nH]c3ccccc23)CC1)Nc1ccc(Br)cc1` [TCMDC-139115]: -28.65%.
Still for that read-out and setting: in the case of `Cc1cc(Nc2ccc(OCc3ccccc3Cl)cc2)c2cc(Cl)ccc2n1` [TCMDC-123799] it was -30.43%; in that of `CN1CCN(Cc2ccc(OCc3cccc(COc4ccc(CN5CCN(C)CC5)cc4I)c3)c(I)c2)CC1` [TCMDC-137239], 60.02%; in that of `C[C@H](Cc1ccc(OCCCCCOc2ccc(C[C@@H](C)NC[C@H](O)c3cccc(Cl)c3)cc2)cc1)NC[C@H](O)c1cccc(Cl)c1` [TCMDC-131563], 110.4%.
On the same count and under the same terms, the same measure for `O=C(Nc1cccc(-c2cccc(-c3nc4ccc(F)cc4[nH]3)c2)c1)c1cnc[nH]1` [TCMDC-136932]: -61.11%; for `COc1cccc2c1CCN(CCN1CCC(CNC(=O)c3ccc(-c4ccc(C#N)cc4)cc3)CC1)C2` [TCMDC-134140]: 16.45%; for `Clc1ccccc1CNc1noc(-c2sccc2Br)n1` [TCMDC-134189]: -9.305%.
As for `CC1CN(Cc2cccc(-c3ccc(-c4nc5cc(F)ccc5[nH]4)cc3)c2)CC(C)O1.O=C(O)C(F)(F)F` (stereo not shown) [TCMDC-133818], the “% Inhibition” value was 13.23%.
Same read-out and setting: in the case of `Cc1cc(OCCCN2CCC(NS(=O)(=O)c3ccc(Cl)c(Cl)c3)CC2)c2ccccc2n1` [TCMDC-136278] it was -51.1%.
On the same count and under the same terms, the same measure for `CCOc1ccc(C(C)NC(=O)c2cc(Cl)ccc2OC)cc1OCC` (stereo not shown) [TCMDC-125016]: 67.36%; for `O=C(NC1CCN(CCN2CCC(c3ccccc3C(F)(F)F)CC2)CC1)c1ccc(-c2ccc(Cl)cc2)cc1` [TCMDC-138809]: -39.81%.
Turning to `CCCCCCCCCc1c(C)[nH]c2ccccc2c1=O` [TCMDC-137268], the “% Inhibition” value is 51.45%.
Consider `O=C(NC1CCCCC1)N(Cc1ccc(-c2ccc(CNC3CCCC3)cc2)cc1)C1CCN(Cc2ccccc2)CC1` [TCMDC-140639], for which the “% Inhibition” value is recorded as 105.2%.
Same read-out and setting: the same measure for `CCCCCCCNCCNc1cc(C)nc2ccccc12` [TCMDC-137556]: 91.75%.
The same measure, in the same setting: the same measure for `COCC(=O)N(Cc1cccc(-c2ccc(CNCCc3ccccc3)cc2)c1)C1CCN(Cc2ccccc2)CC1` [TCMDC-140536]: 103%; for `CN1CCN(c2ccnc3ccc(NC(=O)Cc4ccc(-c5ccncc5)c5ccccc45)cc23)CC1` [TCMDC-139256]: 19.54%.
On to `CC(C)CSc1cc(C(=O)Nc2cc(Cl)ccc2O)ccn1` [TCMDC-138874], for which the “% Inhibition” value is -25.81%.
On the same count and under the same terms, the same measure for `O=C1CCCN1CCCNCc1cccc(-c2cccc(-c3nc4ccc(F)cc4[nH]3)c2)c1` [TCMDC-132765]: -41.49%; for `COc1ccc2nccc(N3CCN(CCNCc4ccc5c(n4)NC(=O)CS5)CC3)c2n1` [TCMDC-141967]: -20.32%; for `O=C(Nc1ccc(C(F)(F)F)cc1)N[C@H]1CCN(CCCCCNC(=O)C2CC2c2ccc(Cl)c(Cl)c2)C1` (stereo partly shown) [TCMDC-136272]: 93.26%.
Same read-out and setting: in the case of `CC1(C)CN(CCC2CCC(NC(=O)/C=C/c3ccc(F)cc3F)CC2)Cc2ccc(C#N)cc21` (stereo not drawn) [TCMDC-139504] it was 4.044%.
